Source: PubChem BioAssay (Tox21)
Inconclusive results are not listed. Activity calls are given as the source filed them. Unless noted, calls follow the shape of the dose curve; as a rule, active = well fitted curve in the direction sought with a large enough effect in the repeat runs; inconclusive = weak or mixed curves; inactive = no such curve, though single readings can be large; an effect the other way counts as inactive or inconclusive.

Legend:
[1] = qHTS assay to identify small molecule agonists of the estrogen related receptor (ERR) signaling pathway from Tox21 library (AID 1224849; calls by dose curve; also: nearly all actives have a fitted effect of over 15% in size)
In short: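 Tox21 compounds tested for ERR agonism in an NTP reporter cell line: 18 h treatment at 37 C, then ONE-Glo luminescence.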

[2] = qHTS RealTime-Glo MT Cell Viability Assay in HEK293 cells - 32 hour (AID 1224868); also: top concentration of the series differs between compounds; nearly all actives have a fitted effect of over 50% in size
In short: (§1)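 Reads taken at 0, 8, 16, 24, 32 and 40 h from the same wells. HEK293 cells (600/well) carried RealTime-Glo reagents from seeding, with compound added after a 5 h settle at 37 C.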

[3] = A CellTox Green Cytotoxicity Assay to monitor cytotoxicity in HEK293 cells - 0 hour (AID 1224869); also: nearly all actives have a fitted effect of over 50% in size
In short: (§2)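 Tox21 screen in HEK293: membrane-impermeant cyanine dye fluoresces on binding dead-cell DNA; compound pinned 5 h post-seeding, plates held at 37 C, signal read repeatedly through 40 h.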

[4] = qHTS RealTime-Glo MT Cell Viability Assay in HepG2 cells - 40 hour (AID 1224870); also: nearly all actives have a fitted effect of over 50% in size
In short: (§3)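 Real-time viability: cells seeded at 600 per well together with NanoLuc and cell-permeant prosubstrate, compounds added after 5 h incubation. Luminescence tracked at 0, 8, 16, 24, 32 and 40 h of exposure.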

[5] = A CellTox Green Cytotoxicity Assay to monitor cytotoxicity in HEK293 cells - 40 hour (AID 1224871); also: nearly all actives have a fitted effect of over 45% in size
In short: as §2

[6] = qHTS RealTime-Glo MT Cell Viability Assay in HEK293 cells - 16 hour (AID 1224872); also: top concentration of the series differs between compounds; nearly all actives have a fitted effect of over 50% in size
In short: as §1

[7] = qHTS RealTime-Glo MT Cell Viability Assay in HepG2 cells - 8 hour (AID 1224873); also: nearly all actives have a fitted effect of over 55% in size
In short: as §3

[8] = qHTS RealTime-Glo MT Cell Viability Assay in HEK293 cells - 40 hour (AID 1224874); conditions: RealTime-Glo luminescence; max response: stronger effect = lower value; also: nearly all actives have a fitted effect of over 50% in size
In short: (§4)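 HEK293 + NanoLuc + prosubstrate, 600 cells/well; 5 h, 37 C/5% CO2; compound 23 nL in DMSO by pintool; 37 C; luminescence read at 0, 8, 16, 24, 32 and 40 h time points.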

[9] = A CellTox Green Cytotoxicity Assay to monitor cytotoxicity in HEK293 cells - 24 hour (AID 1224875); also: series mostly up to about 77 µM; nearly all actives have a fitted effect of over 45% in size
In short: as §2

[10] = A CellTox Green Cytotoxicity Assay to monitor cytotoxicity in HepG2 cells - 16 hour (AID 1224876); also: nearly all actives have a fitted effect of over 45% in size
In short: (§5)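 Measurements at 0, 8, 16, 24, 32 and 40 h of treatment captured CellTox Green fluorescence in HepG2 cells that had been co-plated with reagent and preincubated 5 h at 37 C/5% CO2.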

[11] = qHTS RealTime-Glo MT Cell Viability Assay in HepG2 cells - 32 hour (AID 1224877); also: nearly all actives have a fitted effect of over 55% in size
In short: (§6)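 HepG2 suspension premixed with RealTime-Glo reagents is plated at 600 cells per well and left 5 h at 37 C/5% CO2. Compounds in DMSO then go in, and bioluminescence reflecting viable cell number is recorded over 40 h.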

[12] = A CellTox Green Cytotoxicity Assay to monitor cytotoxicity in HepG2 cells - 24 hour (AID 1224878); also: nearly all actives have a fitted effect of over 45% in size
In short: as §5

[13] = A CellTox Green Cytotoxicity Assay to monitor cytotoxicity in HepG2 cells - 40 hour (AID 1224879); also: nearly all actives have a fitted effect of over 40% in size
In short: as §5

[14] = qHTS RealTime-Glo MT Cell Viability Assay in HEK293 cells - 0 hour (AID 1224880)
In short: as §4

[15] = A CellTox Green Cytotoxicity Assay to monitor cytotoxicity in HEK293 cells - 32 hour (AID 1224881); also: nearly all actives have a fitted effect of over 40% in size
In short: as §2

[16] = A CellTox Green Cytotoxicity Assay to monitor cytotoxicity in HepG2 cells - 0 hour (AID 1224882); also: nearly all actives have a fitted effect of over 35% in size
In short: as §5

[17] = A CellTox Green Cytotoxicity Assay to monitor cytotoxicity in HepG2 cells - 32 hour (AID 1224883); also: nearly all actives have a fitted effect of over 50% in size
In short: as §5

[18] = A CellTox Green Cytotoxicity Assay to monitor cytotoxicity in HEK293 cells - 8 hour (AID 1224884); also: nearly all actives have a fitted effect of over 35% in size; also: potency is read from the fitted curve at half-maximal effect
In short: as §2

[19] = qHTS RealTime-Glo MT Cell Viability Assay in HepG2 cells - 16 hour (AID 1224885); also: nearly all actives have a fitted effect of over 50% in size
In short: as §6

[20] = qHTS RealTime-Glo MT Cell Viability Assay in HepG2 cells - 24 hour (AID 1224867); also: nearly all actives have a fitted effect of over 50% in size
In short: as §6
% is scaled to controls: 0 for no effect and ±100 for the full control effect.

C=CCOc1c(Br)cc(C(C)(C)c2cc(Br)c(OCC=C)c(Br)c2)cc1Br
inactive: outcome [1] | Potency [2] | Potency [3] | outcome [4] | Potency [5] | Potency [6] | outcome [7] | max response [8] 14.4% | Potency [9] | Potency [10] | outcome [11] | Potency [12] | Potency [13] | outcome [14] | Potency [15] | Potency [16] | Potency [17] | Potency [18] | outcome [19]

COC(=O)CCC(=O)O
inactive: outcome [20] | Potency [2] | Potency [3] | outcome [4] | Potency [5] | Potency [6] | outcome [7] | max response [8] 8.17% | Potency [9] | Potency [10] | outcome [11] | Potency [12] | Potency [13] | outcome [14] | Potency [15] | Potency [16] | Potency [17] | Potency [18] | outcome [19]

CN[C@@H]1[C@@H](O)[C@@H](O[C@@H]2[C@H](O)[C@H](O[C@H]3OC(CN)=CC[C@H]3N)[C@@H](N)C[C@H]2N)OCC1(C)O (some centres not stated)
inactive: outcome [1] | Potency [2] | Potency [3] | outcome [4] | Potency [5] | Potency [6] | outcome [7] | max response [8] 1.03% | Potency [9] | Potency [10] | outcome [11] | Potency [12] | Potency [13] | outcome [14] | Potency [15] | Potency [17] | Potency [18] | outcome [19]

CC(C)COC(=O)COc1ccc(Cl)cc1Cl
active: Potency [18] 43.6 µM
inactive: outcome [1] | Potency [2] | Potency [3] | outcome [4] | Potency [5] | Potency [6] | outcome [7] | max response [8] 6.46% | Potency [9] | Potency [10] | outcome [11] | Potency [12] | Potency [13] | outcome [14] | Potency [15] | Potency [16] | Potency [17] | outcome [19]

Cc1ncc([N+](=O)[O-])n1CC(O)CCl (configuration not stated)
inactive: outcome [1] | Potency [2] | Potency [3] | Potency [5] | Potency [6] | outcome [7] | max response [8] 3.64% | Potency [9] | Potency [10] | outcome [11] | Potency [12] | Potency [13] | outcome [14] | Potency [15] | Potency [16] | Potency [17] | Potency [18] | outcome [19]

O=c1[nH]c(=O)c2[nH]c(=O)[nH]c2[nH]1
inactive: activity change, negative = cytotoxicity [20] 1.41% [at 6.97 µM] | activity change, negative = cytotoxic [2] 9.11% [at 6.97 µM] | cytotoxicity [3] -14.8% [at 6.97 µM] | activity change, negative = cytotoxic [4] 0.76% [at 6.97 µM] | cytotoxicity increase [5] -13.3% [at 6.97 µM] | activity change, negative = cytotoxicity [6] 9.21% [at 6.97 µM] | viability change, negative = cytotoxic [7] 1.36% [at 6.97 µM] | max response [8] 10.6% | activity change [9] -9.62% [at 6.97 µM, stronger effect = higher value] | cytotoxicity increase [10] -0.724% [at 6.97 µM] | activity change, negative = cytotoxic [11] 0.932% [at 6.97 µM] | cytotoxicity [12] -0.222% [at 6.97 µM] | cytotoxicity increase [13] 1.9% [at 6.97 µM] | activity change, negative = cytotoxicity [14] 1.84% [at 6.97 µM] | cytotoxicity increase [15] -13.1% [at 6.97 µM] | cytotoxicity [16] -5.08% [at 6.97 µM] | cytotoxicity increase [17] -0.415% [at 6.97 µM] | cytotoxicity increase [18] -15.5% [at 6.97 µM] | activity change, negative = cytotoxic [19] 0.919% [at 6.97 µM]

Cc1ccc(S(=O)(=O)NC(=O)NC2CCCCCCC2)cc1
inactive: outcome [20] | Potency [2] | Potency [3] | outcome [4] | Potency [5] | Potency [6] | outcome [7] | max response [8] 0.902% | Potency [9] | Potency [10] | outcome [11] | Potency [12] | Potency [13] | outcome [14] | Potency [15] | Potency [16] | Potency [17] | Potency [18] | outcome [19]

CCCCCCCCCCCCC
inactive: outcome [20] | Potency [2] | Potency [3] | outcome [4] | Potency [5] | Potency [6] | outcome [7] | max response [8] 7.99% | Potency [9] | Potency [10] | outcome [11] | Potency [12] | Potency [13] | outcome [14] | Potency [15] | Potency [16] | Potency [17] | Potency [18] | outcome [19]

CCCCCCCCCCCCCC(=O)OC
inactive: outcome [20] | Potency [2] | Potency [3] | outcome [4] | Potency [5] | Potency [6] | outcome [7] | max response [8] 12.2% | Potency [9] | Potency [10] | outcome [11] | Potency [12] | Potency [13] | outcome [14] | Potency [15] | Potency [16] | Potency [17] | Potency [18] | outcome [19]

O=C1OC(=O)c2cc(Oc3ccc4c(c3)C(=O)OC4=O)ccc21
inactive: outcome [20] | Potency [2] | Potency [3] | outcome [4] | Potency [5] | Potency [6] | outcome [7] | max response [8] 3.57% | Potency [9] | Potency [10] | outcome [11] | Potency [12] | Potency [13] | outcome [14] | Potency [15] | Potency [16] | Potency [17] | Potency [18] | outcome [19]

Nc1nc(=O)n([C@@H]2O[C@H](CO)[C@@H](O)[C@@H]2F)cc1I
inactive: outcome [20] | Potency [2] | Potency [3] | outcome [4] | Potency [5] | Potency [6] | outcome [7] | max response [8] 3.93% | Potency [9] | Potency [10] | outcome [11] | Potency [12] | Potency [13] | outcome [14] | Potency [15] | Potency [16] | Potency [17] | Potency [18] | outcome [19]

CC(=O)OCCCc1ccccc1
inactive: outcome [1] | Potency [2] | Potency [3] | Potency [5] | Potency [6] | outcome [7] | max response [8] 4.03% | Potency [9] | Potency [10] | outcome [11] | Potency [12] | Potency [13] | Potency [15] | Potency [16] | Potency [17] | outcome [19]

CCCCCN(CCCOC)C(=O)C(CCC(=O)O)NC(=O)c1ccc(Cl)c(Cl)c1 (configuration not stated)
inactive: outcome [1] | Potency [2] | Potency [3] | outcome [4] | Potency [5] | Potency [6] | outcome [7] | max response [8] -0.0123% | Potency [9] | outcome [11] | outcome [14] | Potency [15] | Potency [18] | outcome [19]
